Potency, outcome and activity change, negative = cytotoxicity data for 10 compounds are collected here from PubChem BioAssay (NCATS).

Assay [1] is described as follows: P-glycoprotein substrates identified in KB-8-5-11 adenocarcinoma cell line, qHTS therapeutic library screen (AID 1346987). Further: nearly all actives have a fitted effect of over 65% in size. Further: potency means the concentration at half of the fitted maximal effect. On activity change, negative = cytotoxicity: series mostly up to about 44 µM. The gist of the method: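 KB-8-5-11: colchicine-selected sub-line of KB-3-1 over-expressing P-gp; assay medium lacked colchicine. 72 h drug exposure at 37 degree C, CellTiter-Glo.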
Assay [2] is described as follows: Natriuretic polypeptide receptor (hNpr1) antagonism - Pilot counterscreen GloSensor control cell line (AID 1347045; calls by dose curve; further: series mostly up to about 38 µM). The method in brief:
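HEK293 cells carrying the GloSensor cGMP sensor (GIP/pGS-40F) were loaded with 2% GloSensor reagent for 2 h, exposed to compounds for 30 min, and then stimulated with 50 uM sodium nitroprusside for 20 min at room temperature.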
Background: The purpose of a counterscreen is to sort out artefacts and off-target activity.

Assay [3] deals with Atrial natriuretic peptide receptor 2 (Homo sapiens) (UniProt P20594). Kind of assay: Natriuretic polypeptide receptor (hNpr2) antagonism - Pilot subtype selectivity assay (AID 1347050; calls by dose curve). The method in brief: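 cGMP-sensor HEK293/hNpr2 cells; 2% GloSensor reagent 2 h RT; compounds 30 min; baseline luminescence read; 1 nM hNppC agonist 20 min RT; final luminescence read by CCD camera. Antagonism = reduced post-agonist signal.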

Assay [4] has as its target Tyrosine-protein phosphatase non-receptor type substrate 1 (Homo sapiens) + Leukocyte surface antigen CD47 (Homo sapiens) (UniProt P78324+Q08722). Kind of assay: CD47-SIRPalpha protein protein interaction - LANCE assay qHTS validation (AID 1347057; active means well fitted curve in the direction sought with a large enough effect in the signal ratio, with a control signal flat, not every such curve was filed as active; the % refers to the signal ratio; further: series mostly up to about 38 µM). The method in brief: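 First, His-tagged CD47 and Eu-labelled anti-His antibody met the compound for 30 min; next, site-specifically biotinylated SIRPalpha was added for 30 min; finally streptavidin-APC was added before reading the TR-FRET ratio.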

Assay [5] is described as follows: NS1 protein of Zika virus - qHTS assay to identify small molecule inhibitors in human HEK 293 cells (AID 1347053). Further: series mostly up to about 46 µM; nearly all actives have a fitted effect of over 55% in size. From the text:
National Center for Advancing Translational Sciences [NCATS]
Johns Hopkins University School of Medicine
The non-structural 1 (NS1) protein of zika virus is known to associate with the viral replication complex. This cell-based TR-FRET ZIKV NS-1 assay measures the increased NS-1 protein in human HEK 293 cells after a 24-hour Zika virus infection by a TR-FRET assay readout. A decrease in the Time-resolved fluorescence energy transfer (TR-FRET) signal in this assay by small molecule treatment indicates an inhibitory effect of the small molecule on the expression of Zika virus NS1 correlating with Zika virus replication.
HEK 293 cells were cultured in EMEM (ATCC, Cat. # 30-2003) medium with 10% fetal bovine serum (GE healthcare Life Sciences, Cat. # SH30071.03), and 1% Pen/Strep (Gibco, Cat. # 15140-122). Cells were seeded in the assay plate and incubated at 37 C with 5% CO2 for 20 hours. Compounds were added to cells and incubated for one hour before addition of ZIKV MR766 strain solution to cells (MOI = 0.5). After an incubation at 37 C for 24 hours, the reagent mixture of TR-FRET ZIKV NS1 assay using two anti-ZIKV NS1 antibodies was added to assay plates. The TR-FRET signals in assay plates were measured using an Envision plate reader (PerkinElmer). […]
(In qHTS, concentration-response curves come from the screen itself.)

Results filed as inconclusive are left out. Where a call stands in place of a potency, no number is given. Unmarked numbers belong to inactive results. Active and inactive are the calls of the source. Unless noted, the call rests on the fitted dose curve; in most records, active means well fitted curve in the direction sought with a large enough effect; inconclusive means small, poorly fitted or top-dose-only effect, or another doubt; inactive means no such curve, though single readings can be large; an effect the other way counts as inactive or inconclusive.

Chain of Atrial natriuretic peptide receptor 2 (Homo sapiens) (P20594 whole entry, looked up): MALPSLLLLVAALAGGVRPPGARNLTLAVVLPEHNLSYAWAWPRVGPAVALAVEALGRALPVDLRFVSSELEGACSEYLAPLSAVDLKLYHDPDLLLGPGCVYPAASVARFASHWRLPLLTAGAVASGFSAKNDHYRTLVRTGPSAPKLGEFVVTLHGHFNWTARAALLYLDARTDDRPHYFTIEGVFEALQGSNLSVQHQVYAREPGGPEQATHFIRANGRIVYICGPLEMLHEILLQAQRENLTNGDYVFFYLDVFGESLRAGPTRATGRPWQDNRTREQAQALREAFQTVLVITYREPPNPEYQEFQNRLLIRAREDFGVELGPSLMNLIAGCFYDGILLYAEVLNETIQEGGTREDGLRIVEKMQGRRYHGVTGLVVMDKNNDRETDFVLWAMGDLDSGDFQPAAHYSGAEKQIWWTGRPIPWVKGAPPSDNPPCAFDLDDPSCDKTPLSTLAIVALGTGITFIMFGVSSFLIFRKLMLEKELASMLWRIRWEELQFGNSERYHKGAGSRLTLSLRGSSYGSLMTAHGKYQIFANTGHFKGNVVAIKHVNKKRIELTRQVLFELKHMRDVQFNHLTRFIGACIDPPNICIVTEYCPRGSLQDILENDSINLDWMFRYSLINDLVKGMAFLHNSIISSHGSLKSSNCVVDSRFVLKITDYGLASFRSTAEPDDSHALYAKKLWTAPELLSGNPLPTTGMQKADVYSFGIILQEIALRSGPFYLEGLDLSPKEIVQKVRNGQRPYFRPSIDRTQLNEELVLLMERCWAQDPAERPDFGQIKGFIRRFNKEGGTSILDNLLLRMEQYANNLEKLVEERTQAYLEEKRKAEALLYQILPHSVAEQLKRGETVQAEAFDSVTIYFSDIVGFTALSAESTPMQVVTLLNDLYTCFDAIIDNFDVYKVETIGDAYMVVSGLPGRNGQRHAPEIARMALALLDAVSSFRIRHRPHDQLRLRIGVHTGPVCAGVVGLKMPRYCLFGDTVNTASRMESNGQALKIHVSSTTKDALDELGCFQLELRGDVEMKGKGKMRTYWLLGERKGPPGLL
Chain of Tyrosine-protein phosphatase non-receptor type substrate 1 (Homo sapiens) + Leukocyte surface antigen CD47 (Homo sapiens) (P78324 whole entry, looked up): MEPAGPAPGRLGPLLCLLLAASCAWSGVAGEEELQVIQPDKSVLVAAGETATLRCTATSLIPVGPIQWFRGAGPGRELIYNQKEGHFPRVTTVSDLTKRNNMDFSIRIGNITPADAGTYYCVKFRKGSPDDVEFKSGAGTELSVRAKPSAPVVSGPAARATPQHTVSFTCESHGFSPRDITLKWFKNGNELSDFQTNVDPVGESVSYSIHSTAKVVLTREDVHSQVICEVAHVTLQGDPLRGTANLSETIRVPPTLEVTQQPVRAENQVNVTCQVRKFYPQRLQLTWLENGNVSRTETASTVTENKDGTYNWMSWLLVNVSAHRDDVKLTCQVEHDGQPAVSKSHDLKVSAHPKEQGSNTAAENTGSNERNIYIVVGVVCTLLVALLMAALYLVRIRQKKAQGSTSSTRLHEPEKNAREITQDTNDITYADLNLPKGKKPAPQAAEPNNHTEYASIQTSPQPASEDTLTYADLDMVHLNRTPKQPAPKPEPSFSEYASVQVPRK
Chain of Tyrosine-protein phosphatase non-receptor type substrate 1 (Homo sapiens) + Leukocyte surface antigen CD47 (Homo sapiens) (Q08722 whole entry, looked up): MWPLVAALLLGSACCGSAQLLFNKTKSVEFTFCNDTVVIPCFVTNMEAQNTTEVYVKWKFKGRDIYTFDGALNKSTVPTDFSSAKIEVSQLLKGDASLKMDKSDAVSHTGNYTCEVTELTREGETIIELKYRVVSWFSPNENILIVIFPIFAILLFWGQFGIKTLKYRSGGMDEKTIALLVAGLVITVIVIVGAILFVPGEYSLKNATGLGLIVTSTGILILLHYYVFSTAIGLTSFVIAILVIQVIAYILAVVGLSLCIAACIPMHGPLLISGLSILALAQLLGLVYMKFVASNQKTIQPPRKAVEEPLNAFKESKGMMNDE

In the case of `CC1(C)CC(=O)N(CCCCN2CCN(c3ncccn3)CC2)C(=O)C1`, the Potency entry in assay [1] is “inactive”. The same measure, in the same setting: the value for `CC1CCC(=O)CC(O)C(O)CC(=O)O1` (configuration not stated) was “inactive”.

With `COC1=Cc2c(nc3n(c2=O)C(C)C(=O)NC3(O)C(C)C)OC=C1` (configuration not stated), the Potency result in assay [1] is “inactive”. The same measure, in the same setting: with `CC[C@@H](c1ccc(F)c(F)c1)n1c(C(=O)OC)c(-c2ccno2)[nH]c1=S` the entry was “inactive”; with `C=CC(C)(CC/C=C(\C)CC/C=C(\C)CC(O)/C=C(\C)C(=O)O)O[C@@H]1O[C@H](CO)[C@@H](O)[C@H](O)[C@H]1O[C@@H]1O[C@H](CO)[C@@H](O)[C@H](O)[C@H]1O` (some centres not stated), “inactive”. As to `CC1(C)C[C@H]2C3=CCC4[C@@]5(C)CC[C@H](O[C@H]6O[C@H](C(=O)O)[C@@H](O)[C@H](O)[C@H]6O[C@H]6O[C@H](CO)[C@@H](O)[C@H](O)[C@H]6O[C@@H]6O[C@H](CO)[C@@H](O)[C@H](O)[C@H]6O)[C@](C)(CO)C5CC[C@@]4(C)[C@]3(C)CC[C@@]2(C)[C@H](O[C@@H]2OC[C@H](O)[C@H](OC3O[C@H](CO)[C@@H](O)[C@H](O)[C@H]3O)[C@H]2O)[C@@H]1O` (some centres not stated), the outcome in assay [1] is “inactive [at 9.29 µM]”. For `C/C=C(\C)C(=O)O[C@@H]1CC2[C@@H](CC=C3C[C@@H](O[C@H]4C[C@H](OC)[C@H](O[C@H]5C[C@H](OC)[C@H](O[C@H]6C[C@H](OC)[C@H](O[C@H]7C[C@@H](OC)[C@H](O[C@@H]8O[C@H](CO)[C@@H](O)[C@H](O)[C@H]8O)[C@@H](C)O7)[C@@H](C)O6)[C@@H](C)O5)[C@@H](C)O4)CC[C@@]32C)[C@@]2(O)CC[C@H](C(C)=O)[C@@]12C` (some centres not stated), the activity change, negative = cytotoxicity in assay [1] was 3.56% [at 9.29 µM]. Regarding `COc1cc(N2CCC(O)CC2)ccc1Nc1cc(Nc2ccccc2S(=O)(=O)C(C)C)c2cc[nH]c2n1`, the Potency in assay [1] is 11.4 µM (active). Regarding `CN1Cc2c(N)cccc2C(c2ccccc2)C1` (configuration not stated), the compound was classed as inactive in assay [2], in assay [3] and in assay [4]. As to `CC(=O)OC(C)OC(=O)C(C)c1ccc(-c2ccccc2)c(F)c1` (configuration not stated), in assay [5], the compound was called inactive.
